Results on 63 molecules are retold here after the supplement of paper PMC12582362.

Structures can show the parent of a compound that is named as a salt. Hit rate of the full screen: of about 1,500 compounds, about 30 (2%) showed activity.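 The calls were made as follows: active = robust z-score below -2; a few such results were not called.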 Shown is part of a subset that was picked to be rich in actives.

This assay deals with optoTopBP1 Flp-In 293 T-REx (HEK293) cells. The experiment in a line: light-induced TopBP1 condensate (nuclear foci) count, plate-normalised robust z-score vs non-control wells; higher = more TopBP1 condensates (negative = condensation inhibitor), active = hit call of the paper. The settings on record: 10 µM; incubation time 2 h.
Turning to `CSc1nc2cc(Cl)c(Oc3cccc(Cl)c3Cl)cc2[nH]1` [Triclabendazole], the “light-induced TopBP1 condensate (z-score)” value is -2.43 (active).
In the case of `CC[C@H]1OC(=O)C[C@@H](O)[C@H](C)[C@@H](O[C@@H]2O[C@H](C)[C@@H](O[C@H]3C[C@@](C)(O)[C@@H](O)[C@H](C)O3)[C@H](N(C)C)[C@H]2O)[C@@H](CC=O)C[C@@H](C)C(=O)/C=C/C(C)=C/[C@@H]1CO[C@@H]1O[C@H](C)[C@@H](O)[C@@H](OC)[C@H]1OC` [Tylosin] it was 0.755 (inactive); in that of `CCOC(=O)[C@H](CCc1ccccc1)N[C@@H](C)C(=O)N(CC(=O)O)C1Cc2ccccc2C1` [Delapril Hydrochloride], 0.988 (inactive).
The same measure for `COc1ccccc1Oc1c(NS(=O)(=O)c2ccc(C(C)(C)C)cc2)nc(-c2ncccn2)nc1OCCO` [Bosentan]: 0.343 (inactive).
In the case of `CN(C)[C@@H]1C(O)=C(C(N)=O)C(=O)[C@@]2(O)C(O)=C3C(=O)c4c(O)cccc4[C@@](C)(O)[C@H]3C[C@@H]12` [Tetracycline hydrochloride] it was 0.0489 (inactive); in that of `C[N+](C)(C)C[C@H](O)CC(=O)[O-]` [Levocarnitine], 0.0352 (inactive).
Consider `CNC(=O)c1c(I)c(C(=O)NCC(=O)Nc2c(I)c(C(=O)O)c(I)c(C(=O)NCCO)c2I)c(I)c(N(C)C(C)=O)c1I` [Ioxaglic acid], for which the “light-induced TopBP1 condensate (z-score)” value was 1.43 (inactive).
The same measure for `CCN(CC)CCCC(C)Nc1c2ccc(Cl)cc2nc2ccc(OC)cc12` (stereo not drawn) [Quinacrine dihydrochloride hydrate]: -3.15 (active).
`CC(C)(CO)[C@@H](O)C(=O)NCCC(=O)NCCSSCCNC(=O)CCNC(=O)[C@H](O)C(C)(C)CO` [Pantethine]: the “light-induced TopBP1 condensate (z-score)” value was 0.505 (inactive).
Turning to `COc1ccc(C(=O)c2ccc(C)cc2)c(O)c1` [Mexenone], the “light-induced TopBP1 condensate (z-score)” value was 0.105 (inactive).
Regarding `Cn1c(=O)c2c(ncn2CCO)n(C)c1=O` [Etofylline], the “light-induced TopBP1 condensate (z-score)” value was 0.502 (inactive).
In the case of `CC(=O)Oc1cccc2c1C(=O)c1c(OC(C)=O)cc(C(=O)O)cc1C2=O` [Diacerein] it was -1.09 (inactive); in that of `Nc1ccn([C@@H]2O[C@H](CO)[C@@H](O)C2(F)F)c(=O)n1` [Gemcitabine], -2.33 (active); in that of `CC[C@H]1OC(=O)[C@H](C)[C@@H](O[C@H]2C[C@@](C)(OC)[C@@H](O)[C@H](C)O2)[C@H](C)[C@@H](O[C@@H]2O[C@H](C)C[C@H](N(C)C)[C@H]2O)[C@](C)(O)C[C@@H](C)/C(=N\OCOCCOC)[C@H](C)[C@@H](O)[C@]1(C)O` [Roxithromycin], 0.222 (inactive).
As to `CNCCC=C1c2ccccc2C=Cc2ccccc21` [Norcyclobenzaprine], the “light-induced TopBP1 condensate (z-score)” value is -0.386 (inactive).
In the case of `CCOc1ccccc1C(N)=O` [Ethenzamide] it was -0.0402 (inactive).
With `COc1ccc(CN(CCN(C)C)c2ccccn2)cc1` [Pyrilamine maleate], the “light-induced TopBP1 condensate (z-score)” value was -1.49 (inactive).
The same measure for `CN1C(=O)OC(C)(C)C1=O` [Trimethadione]: 0.285 (inactive); for `O=C(CCCCC(=O)Nc1c(I)cc(I)c(C(=O)O)c1I)Nc1c(I)cc(I)c(C(=O)O)c1I` [Iodipamide]: -0.465 (inactive).
The same measure for `CC(=O)CC(c1ccccc1)c1c(O)c2ccccc2oc1=O` (stereo not drawn) [Warfarin]: 0.476 (inactive).
As for `CC(C)NCC(O)COc1cccc2[nH]c3ccccc3c12` (stereo not drawn) [Carazolol], the “light-induced TopBP1 condensate (z-score)” value was -1.07 (inactive).
For `Nc1ccc2cc3ccc(N)cc3nc2c1` [Proflavine hemisulfate], the “light-induced TopBP1 condensate (z-score)” value was -6.85 (active).
The same measure for `CCc1c2c(nc3ccc(OC(=O)N4CCC(N5CCCCC5)CC4)cc13)-c1cc3c(c(=O)n1C2)COC(=O)[C@]3(O)CC` [Irinotecan hydrochloride trihydrate]: 1.07 (inactive); for `O=C1OCCN1/N=C/c1ccc([N+](=O)[O-])o1` [Furazolidone]: -0.718 (inactive).
As for `CC(C)=CCC1C(=O)N(c2ccccc2)N(c2ccccc2)C1=O` [Feprazone], the “light-induced TopBP1 condensate (z-score)” value is 1.11 (inactive).
The same measure for `Nc1ccn([C@H]2CC[C@@H](CO)O2)c(=O)n1` [Zalcitabine]: 0.161 (inactive); for `OCCN1CCN(CC/C=C2/c3ccccc3Sc3ccc(Cl)cc32)CC1` [Zuclopenthixol dihydrochloride]: -0.966 (inactive); for `CC(=O)N[C@@H](CC(=O)N[C@@H](CCC(=O)O)C(=O)O)C(=O)O` [Spaglumic acid]: 1.44 (inactive).
Turning to `CC(NCCC(c1ccccc1)c1ccccc1)c1ccccc1` (stereo not drawn) [Fendiline hydrochloride], the “light-induced TopBP1 condensate (z-score)” value was -2.06 (active).
As for `Cn1cc(C(=O)[C@@H]2CCc3[nH]cnc3C2)c2ccccc21` [Ramosetron hydrochloride], the “light-induced TopBP1 condensate (z-score)” value is -0.549 (inactive).
In the case of `CC(=O)OCC(=O)[C@@]1(O)[C@H](C)C[C@H]2[C@@H]3CCC4=CC(=O)C=C[C@]4(C)[C@@]3(F)[C@@H](O)C[C@@]21C` [Dexamethasone acetate] it was 0.214 (inactive); in that of `CCOCCn1c(N2CCCN(C)CC2)nc2ccccc21` [Emedastine], -0.971 (inactive); in that of `COCC(=O)O[C@]1(CCN(C)CCCc2nc3ccccc3[nH]2)CCc2cc(F)ccc2[C@@H]1C(C)C` [Mibefradil], -2.07 (active).
In the case of `COC(=O)Nc1nc2cc(C(=O)c3cccs3)ccc2[nH]1` [Nocodazole] it was -1.07 (inactive).
The same measure for `C=C1C[C@H]2[C@@H]3C=C(C)C4=CC(=O)CC[C@]4(C)[C@H]3CC[C@]2(C)[C@@]1(OC(C)=O)C(C)=O` [Melengestrol acetate]: -0.246 (inactive); for `CC(C)(CO)[C@@H](O)C(=O)NCCCC(=O)O` [Hopantenate calcium]: 0.00401 (inactive); for `CC(=O)Nc1c(I)c(NC(C)=O)c(I)c(C(=O)O)c1I` [Diatrizoic acid dihydrate]: -0.965 (inactive).
With `O=C(NCCCN1CCOCC1)c1ccc(Cl)cc1` [Eprobemide], the “light-induced TopBP1 condensate (z-score)” value was 0.149 (inactive).
The same measure for `Cc1ccc2c(Cl)cc(Cl)c(O)c2n1` [Chlorquinaldol]: -9.09 (active); for `CN(C)CCN(Cc1ccc(Cl)cc1)c1ccccn1` [Chloropyramine hydrochloride]: -0.941 (inactive).
`CC(=O)OC(C)OC(=O)C(C)c1ccc(-c2ccccc2)c(F)c1` (stereo not drawn) [Flurbiprofen axetil]: the “light-induced TopBP1 condensate (z-score)” value is -0.559 (inactive).
For `CC(C)NC(=N)NC(=N)Nc1ccc(Cl)cc1` [Proguanil hydrochloride], the “light-induced TopBP1 condensate (z-score)” value was -0.256 (inactive).
In the case of `C=CCOc1ccc(CC(=O)O)cc1Cl` [Alclofenac] it was 0.0679 (inactive).
`CC(COc1ccccc1)NC(C)C(O)c1ccc(O)cc1` (stereo not drawn) [Isoxsuprine hydrochloride]: the “light-induced TopBP1 condensate (z-score)” value is -0.14 (inactive).
For the molecule `CC(C)c1nc(CN(C)C(=O)N[C@H](C(=O)N[C@@H](Cc2ccccc2)C[C@H](O)[C@H](Cc2ccccc2)NC(=O)OCc2cncs2)C(C)C)cs1` [Ritonavir], the “light-induced TopBP1 condensate (z-score)” value was -1.47 (inactive).
`O=C(O)COc1nn(Cc2ccccc2)c2ccccc12` [Bendazac]: the “light-induced TopBP1 condensate (z-score)” value was -0.242 (inactive).
The same measure for `Cc1nc2ccccc2n1Cc1ccc(Cl)cc1` [Chlormidazole]: -0.19 (inactive); for `NC(=O)c1cc[n+](CC2=C(C(=O)[O-])N3C(=O)[C@@H](NC(=O)[C@@H](c4ccccc4)S(=O)(=O)O)[C@H]3SC2)cc1` [Cefsulodin sodium salt]: 0.128 (inactive).
Turning to `C[C@H]1O[C@@H](O[C@H]2[C@@H](O)C[C@H](O[C@H]3[C@@H](O)C[C@H](O[C@H]4CC[C@@]5(C)[C@H](CC[C@@H]6[C@@H]5C[C@@H](O)[C@]5(C)[C@@H](C7=CC(=O)OC7)CC[C@]65O)C4)O[C@@H]3C)O[C@@H]2C)C[C@H](O)[C@@H]1O` [Digoxin], the “light-induced TopBP1 condensate (z-score)” value is -2.42 (active).
The same measure for `CN(C)[C@@H]1C(O)=C(C(=O)NCNCCCC[C@H](N)C(=O)O)C(=O)[C@@]2(O)C(O)=C3C(=O)c4c(O)cccc4[C@@](C)(O)[C@H]3C[C@@H]12` [Lymecycline]: 0.0668 (inactive).
In the case of `N#C/C(=C1/SCC(c2ccccc2Cl)S1)n1ccnc1` (stereo not drawn) [Lanoconazole] it was 0.321 (inactive).
The same measure for `N=C(NCCCCCCNC(=N)NC(=N)Nc1ccc(Cl)cc1)NC(=N)Nc1ccc(Cl)cc1` [Chlorhexidine]: 0.68 (inactive); for `CC(NN)c1ccccc1` (stereo not drawn) [Mebanazine]: 0.298 (inactive); for `CC/C=C(\C(=O)N[C@@H]1C(=O)N2C(C(=O)OCOC(=O)C(C)(C)C)=C(COC(N)=O)CS[C@H]12)c1csc(N)n1` [Cefcapene pivoxil hydrochloride]: -0.782 (inactive).
For `CO[C@@H]1[C@@H](O[C@@H]2O[C@H](C)[C@@H](O[C@H]3C[C@@](C)(O)[C@@H](O)[C@H](C)O3)[C@H](N(C)C)[C@H]2O)[C@@H](CC=O)C[C@@H](C)[C@@H](O[C@H]2CC[C@H](N(C)C)[C@@H](C)O2)/C=C/C=C/C[C@@H](C)OC(=O)C[C@H]1OC(C)=O` [Acetyl spiramycin], the “light-induced TopBP1 condensate (z-score)” value was -0.0623 (inactive).
Turning to `CC(C)(S)C(N)C(=O)O` (racemic) [D,L-Penicillamine], the “light-induced TopBP1 condensate (z-score)” value was 1.98 (inactive).
In the case of `O=P(O)(O)C(O)(Cc1cccnc1)P(=O)(O)O` [Risedronic acid monohydrate] it was -0.826 (inactive).
On to `CC(C)CN(C[C@@H](O)[C@H](Cc1ccccc1)NC(=O)O[C@H]1CCOC1)S(=O)(=O)c1ccc(N)cc1` [Amprenavir], for which the “light-induced TopBP1 condensate (z-score)” value is 1.18 (inactive).
In the case of `CCC1(c2ccccc2)NC(=O)N(C)C1=O` (stereo not drawn) [Mephenytoin] it was 0.477 (inactive); in that of `CNCCCC12CCC(c3ccccc31)c1ccccc12` [Maprotiline hydrochloride], -0.0912 (inactive); in that of `CC[C@]12CCCN3CCc4c(n(c5ccccc45)[C@@](O)(C(=O)OC)C1)[C@@H]32` [Vincamine], -0.735 (inactive).
In the case of `OC(c1cc(C(F)(F)F)nc2c(C(F)(F)F)cccc12)C1CCCCN1` (stereo not drawn) [Mefloquine hydrochloride] it was -1.69 (inactive).
Consider `COc1cccc(CCc2ccccc2OCC(CN(C)C)OC(=O)CCC(=O)O)c1` (stereo not drawn) [Sarpogrelate hydrochloride], for which the “light-induced TopBP1 condensate (z-score)” value is 0.789 (inactive).
